# Measured values as given in the supplement of paper PMC6522484.
# ± gives the standard deviation of the averaged measurements.
# Columns and labels:
# DLD1 [1] = assay: cell viability (CellTiter-Glo) relative to plate median (fraction of plate median); higher = more viable cells; conditions: 5 µM; treatment time 24 h; reporter: 7TFP
# In short: (§1)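 Colorectal cancer cell lines stably carrying lentiviral TCF/Wnt firefly luciferase reporters (7TFP or TCF4/Wnt) were plated in 384-well plates and, 24 h later, given library compounds at a final 5 µM for 24 h. Firefly luciferase or CellTiterGlo luminescence was read on parallel plates with a Tecan F500 reader. Each well's signal was normalised to the plate median in webcellHTS2 (additive, without log transformation). Values are the mean of two independent replicates.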
# HCT116 [2] = assay: as above; conditions: 5 µM; treatment time 24 h; reporter: TCF4/Wnt
# In short: as §1
# SW480 [3] = assay: as above; conditions: 5 µM; treatment time 24 h; reporter: 7TFP
# In short: as §1
# DLD1 [4] = assay: TCF/Wnt firefly luciferase reporter signal relative to plate median (fraction of plate median); higher = higher Wnt reporter signal; conditions: 5 µM; treatment time 24 h; reporter: 7TFP
# In short: as §1
# SW480 [5] = assay: as above; conditions: 5 µM; treatment time 24 h; reporter: 7TFP
# In short: as §1
# DLD1 [6] = assay: cell viability (CellTiter-Glo) relative to plate median (fraction of plate median); higher = more viable cells; conditions: 10 µM, treatment time 24 h
# In short: (§2)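 In 384-well plates, colorectal cancer lines with stable lentiviral 7TFP or TCF4/Wnt firefly luciferase reporters were seeded and, 24 h later, given kinase inhibitor library compounds at a final 10 µM for 24 h. A Tecan F500 reader measured firefly luciferase on one plate and CellTiterGlo on a parallel plate. Reported figures are two-replicate means of well signals normalised to the plate median, computed additively in webcellHTS2 without log transformation.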
# HCT116 [7] = assay: as above; conditions: 10 µM; treatment time 24 h; reporter: TCF4/Wnt
# In short: as §2
# SW480 [8] = assay: as above; conditions: 10 µM; treatment time 24 h; reporter: 7TFP
# In short: as §2
# DLD1 [9] = assay: TCF/Wnt firefly luciferase reporter signal relative to plate median (fraction of plate median); higher = higher Wnt reporter signal; conditions: 10 µM, treatment time 24 h
# In short: as §2
# HCT116 [10] = assay: as above; conditions: 10 µM; treatment time 24 h; reporter: TCF4/Wnt
# In short: as §2
# SW480 [11] = assay: as above; conditions: 10 µM; treatment time 24 h; reporter: 7TFP
# In short: as §2
compound,measurement,setting,value
O=C(O)CCC1NCC2CC1CN1CCCCC21 (stereo unspecified),cell viability,DLD1 [1],0.999 ± 0.044
same,cell viability,HCT116 [2],1.08 ± 0.042
same,cell viability,SW480 [3],0.971 ± 0.023
same,TCF/Wnt firefly luciferase reporter signal,DLD1 [4],1.27 ± 0.28
same,TCF/Wnt firefly luciferase reporter signal,SW480 [5],1.11 ± 0.078
COc1cc(OC)c(OC)cc1C=O,cell viability,DLD1 [1],0.981 ± 0.13
same,cell viability,HCT116 [2],1.01 ± 0.035
same,cell viability,SW480 [3],0.988 ± 0.06
same,TCF/Wnt firefly luciferase reporter signal,DLD1 [4],0.925 ± 0.0042
same,TCF/Wnt firefly luciferase reporter signal,SW480 [5],0.963 ± 0.04
Cc1ccccc1-n1c(Cn2ncc3c(N)ncnc32)nc2cccc(C)c2c1=O,cell viability,DLD1 [6]; reporter: 7TFP,1.07 ± 0.028
same,cell viability,DLD1 [6]; reporter: TCF4/Wnt,1.03
same,cell viability,HCT116 [7],1.22 ± 0.21
same,cell viability,SW480 [8],1 ± 0.036
same,TCF/Wnt firefly luciferase reporter signal,DLD1 [9]; reporter: 7TFP,1.11 ± 0.13
same,TCF/Wnt firefly luciferase reporter signal,DLD1 [9]; reporter: TCF4/Wnt,0.77 ± 0.022
same,TCF/Wnt firefly luciferase reporter signal,HCT116 [10],0.604 ± 0.42
same,TCF/Wnt firefly luciferase reporter signal,SW480 [11],0.879 ± 0.2
NNCc1ccccc1,cell viability,DLD1 [1],1.08 ± 0.12
same,cell viability,HCT116 [2],1.1 ± 0.13
same,cell viability,SW480 [3],1.06 ± 0.028
same,TCF/Wnt firefly luciferase reporter signal,DLD1 [4],1.07 ± 0.057
same,TCF/Wnt firefly luciferase reporter signal,SW480 [5],1.03 ± 0.093
CCCC(C)(COC(N)=O)COC(=O)NC(C)C (stereo unspecified),cell viability,DLD1 [1],1.06 ± 0.014
same,cell viability,HCT116 [2],0.994 ± 0.14
same,cell viability,SW480 [3],0.97 ± 0.0042
same,TCF/Wnt firefly luciferase reporter signal,DLD1 [4],0.887 ± 0.088
same,TCF/Wnt firefly luciferase reporter signal,SW480 [5],0.992 ± 0.082
C[C@]12CC[C@H](O)CC1=CC[C@@H]1[C@@H]2CC[C@]2(C)C(=O)CC[C@@H]12,cell viability,DLD1 [1],1.04
same,cell viability,HCT116 [2],1.15 ± 0.021
same,cell viability,SW480 [3],1.02 ± 0.021
same,TCF/Wnt firefly luciferase reporter signal,DLD1 [4],1.04 ± 0.14
same,TCF/Wnt firefly luciferase reporter signal,SW480 [5],0.916 ± 0.026
O=c1[nH]c2ccccc2n1C1CCN(CCCC(c2ccc(F)cc2)c2ccc(F)cc2)CC1,cell viability,DLD1 [1],0.95 ± 0.013
same,cell viability,HCT116 [2],0.922 ± 0.065
same,cell viability,SW480 [3],1.01 ± 0.019
same,TCF/Wnt firefly luciferase reporter signal,DLD1 [4],1.02 ± 0.014
same,TCF/Wnt firefly luciferase reporter signal,SW480 [5],0.88 ± 0.12
CC(C)(C)NCC(O)c1cc(Cl)c(N)c(Cl)c1 (stereo unspecified),cell viability,DLD1 [1],1.01 ± 0.024
same,cell viability,HCT116 [2],1.03 ± 0.05
same,cell viability,SW480 [3],0.922 ± 0.012
same,TCF/Wnt firefly luciferase reporter signal,DLD1 [4],0.97 ± 0.038
same,TCF/Wnt firefly luciferase reporter signal,SW480 [5],0.942 ± 0.0071
CC(C)(C)c1cc(C=C(C#N)C#N)cc(Br)c1O,cell viability,DLD1 [6]; reporter: 7TFP,0.79 ± 0.03
same,cell viability,DLD1 [6]; reporter: TCF4/Wnt,0.804 ± 0.18
same,cell viability,HCT116 [7],0.966 ± 0.16
same,cell viability,SW480 [8],0.91 ± 0.035
same,TCF/Wnt firefly luciferase reporter signal,DLD1 [9]; reporter: 7TFP,1.2 ± 0.092
same,TCF/Wnt firefly luciferase reporter signal,DLD1 [9]; reporter: TCF4/Wnt,1.07 ± 0.18
same,TCF/Wnt firefly luciferase reporter signal,HCT116 [10],1.38 ± 0.25
same,TCF/Wnt firefly luciferase reporter signal,SW480 [11],1.3 ± 0.11
c1ccc2nc(N3CCNCC3)ccc2c1,cell viability,DLD1 [1],0.9935 ± 0.0092
same,cell viability,HCT116 [2],1.02 ± 0.081
same,cell viability,SW480 [3],0.974 ± 0.025
same,TCF/Wnt firefly luciferase reporter signal,DLD1 [4],1.02 ± 0.15
same,TCF/Wnt firefly luciferase reporter signal,SW480 [5],0.932 ± 0.028
COP(=S)(OC)SCn1nnc2ccccc2c1=O,cell viability,DLD1 [1],0.983 ± 0.02
same,cell viability,HCT116 [2],0.939 ± 0.049
same,cell viability,SW480 [3],0.955 ± 0.0071
same,TCF/Wnt firefly luciferase reporter signal,DLD1 [4],0.991 ± 0.13
same,TCF/Wnt firefly luciferase reporter signal,SW480 [5],0.903 ± 0.14
CN[C@@H](C)[C@@H](O)c1ccccc1,cell viability,DLD1 [1],0.9265 ± 0.0021
same,cell viability,HCT116 [2],1.02 ± 0.035
same,cell viability,SW480 [3],0.978 ± 0.06
same,TCF/Wnt firefly luciferase reporter signal,DLD1 [4],0.993 ± 0.067
same,TCF/Wnt firefly luciferase reporter signal,SW480 [5],1.03 ± 0.064
COc1cc2c(cc1-c1cc3cc4ccoc4cc3oc1=O)OCO2,cell viability,DLD1 [1],0.964 ± 0.03
same,cell viability,HCT116 [2],0.949 ± 0.054
same,cell viability,SW480 [3],0.93 ± 0.059
same,TCF/Wnt firefly luciferase reporter signal,DLD1 [4],0.973 ± 0.017
same,TCF/Wnt firefly luciferase reporter signal,SW480 [5],0.9445 ± 0.0021
